# Values joined by “and” are separate entries in the source; they are usually repeats but may differ in a detail not shown here. Equal values may be shown once. Records with an inconclusive call do not appear. A call without a number means that no potency is given here. Active and inactive are the calls of the source. Unless noted, the call rests on the fitted dose curve.
# Tests used:
# [1] = Nuclear factor erythroid 2-related factor 2/antioxidant responsive element (Nrf2/ARE) small molecule agonists: qHTS cell viability counter screen in human keratinocytes (AID 1919968; active means well fitted curve in the direction sought with a large enough effect in the repeat runs; an effect the other way counts as inactive or inconclusive; further: nearly all actives have a fitted effect of over 55% in size; further: potency means the concentration at half of the fitted maximal effect)
# Summary of the method: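 Seed 1,500 KeratinoSens cells per well, then incubate 5 h at 37 C/5% CO2. Add compounds in DMSO and incubate 23 h. Add CellTiter-Fluor, wait 1 h and read fluorescence.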
# [2] = Nuclear factor erythroid 2-related factor 2/antioxidant responsive element (Nrf2/ARE) small molecule agonists: luciferase reporter gene qHTS assay in human keratinocytes (AID 1919969); further: nearly all actives have a fitted effect of over 35% in size; further: potency means the concentration at half of the fitted maximal effect
# [3] = target: Gonadotropin-releasing hormone receptor (Homo sapiens) (UniProt P30968); experiment: Human gonadotropin-releasing hormone receptor (GnRHR) small molecule agonists, calcium flux assay in GnRHR-HEK293 cells (AID 1920063); further: nearly all actives have a fitted effect of over 35% in size
# Chain of Gonadotropin-releasing hormone receptor (Homo sapiens) (P30968 whole entry, looked up): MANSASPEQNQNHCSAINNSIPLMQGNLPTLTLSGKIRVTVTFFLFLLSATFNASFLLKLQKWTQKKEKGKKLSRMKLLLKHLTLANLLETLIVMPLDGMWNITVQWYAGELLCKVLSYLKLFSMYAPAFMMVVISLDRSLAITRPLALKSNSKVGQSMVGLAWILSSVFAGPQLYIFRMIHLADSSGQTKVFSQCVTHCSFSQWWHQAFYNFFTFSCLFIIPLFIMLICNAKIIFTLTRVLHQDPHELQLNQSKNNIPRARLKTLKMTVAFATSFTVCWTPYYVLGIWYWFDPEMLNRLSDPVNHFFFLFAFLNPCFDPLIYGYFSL
# Summary of the method: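 Cells: HEK293 stably expressing human GnRHR. Steps: overnight (18 h) culture, 1 h calcium dye loading at 37 C, compound addition, kinetic fluorescence read at 480/540 nm. Each compound tested at 15 concentrations in triplicate.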
# [4] = target: KiSS-1 receptor (Homo sapiens) (UniProt Q969F8); experiment: Human kisspeptin (KISS1R) small molecule agonists, calcium flux assay in KISS1R-HEK293 cells (AID 1920064; active means well fitted curve in the direction sought with a large enough effect in the repeat runs; an effect the other way counts as inactive or inconclusive)
# Chain of KiSS-1 receptor (Homo sapiens) (Q969F8 whole entry, looked up): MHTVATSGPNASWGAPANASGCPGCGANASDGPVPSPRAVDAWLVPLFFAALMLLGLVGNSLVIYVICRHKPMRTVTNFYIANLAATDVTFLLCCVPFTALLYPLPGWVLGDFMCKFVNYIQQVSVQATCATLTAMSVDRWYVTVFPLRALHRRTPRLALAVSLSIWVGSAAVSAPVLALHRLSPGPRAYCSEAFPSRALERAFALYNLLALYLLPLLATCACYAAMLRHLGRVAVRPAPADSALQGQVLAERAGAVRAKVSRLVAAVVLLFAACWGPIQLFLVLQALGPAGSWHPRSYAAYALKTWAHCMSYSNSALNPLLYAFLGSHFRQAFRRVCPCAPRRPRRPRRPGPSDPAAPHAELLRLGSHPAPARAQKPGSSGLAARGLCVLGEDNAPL
# Summary of the method: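 Cells plated and incubated 18 h; dye added, 1 h at 37 C; compounds in DMSO pinned in; signal read at 480/540 nm every second for 3 min. Each compound tested at 15 concentrations in triplicate.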
# [5] = G protein-coupled receptor (GPCR) small molecule agonists, calcium flux assay: HEK293 wild type cell line counter screen (AID 1920065)
# Summary of the method: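 Counter-screen of the Tox21 10K library for non-specific calcium release: dye-loaded cells received compounds in DMSO and were monitored by kinetic fluorescence (480/540 nm, 3 min). Fifteen concentrations, run in triplicate.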
# [6] = p53 small molecule agonists, cell-based qHTS assay with human liver microsomes (AID 1963577);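 further: p53 response element beta-lactamase reporter cells with liver microsomes plus NADPH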
# Summary of the method: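 p53RE-bla cells; 5 h settle, 37 C/5% CO2; cpd + HLM 0.5 mg/mL + NADPH 0.5 mg/mL (final); 16 h 37 C; LiveBLAzer 2 h RT dark; fluorescence readout.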
# [7] = p53 small molecule agonists, cell-based qHTS assay with human liver microsomes: qHTS cell viability counter screen (AID 1963579); further: nearly all actives have a fitted effect of over 45% in size
# Summary of the method: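 Luminescent CellTiter-Glo read-out, 30 min at room temperature, gauged cytotoxicity in p53RE-bla cells exposed 16 h at 37 C to DMSO-dissolved compounds with metabolic activation by human liver microsomes and NADPH, each 0.5 mg/mL final.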
# [8] = p53 small molecule agonists, cell-based qHTS assay with rat liver microsomes: qHTS cell viability counter screen (AID 1963580); further: nearly all actives have a fitted effect of over 45% in size
# Summary of the method: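 Viability is assessed in parallel with the p53 reporter read: HCT-116 p53RE-bla cells receive compounds plus rat microsomes and NADPH (0.5 mg/mL final apiece), incubate 16 h at 37 C, and then CellTiter-Glo luminescence is recorded.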
# [9] = p53 small molecule agonists, cell-based qHTS assay: qHTS cell viability counter screen (AID 1963581); further: nearly all actives have a fitted effect of over 45% in size
# Summary of the method: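 Cells: HCT-116 with p53 response element-driven beta-lactamase. Treatment: 16 h, 37 C, compounds in DMSO. Read: CellTiter-Glo luminescence after 30 min RT.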
# [10] = p53 small molecule agonists, cell-based qHTS assay (AID 1963582; active means well fitted activation curve with a large enough effect in the signal ratio in the repeat runs, not every such curve was filed as active; the % refers to the signal ratio)
# Summary of the method: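 Quantitative HTS in p53RE-bla cells: after a 5 h settling period, compounds delivered in DMSO were left on cells for 16 h at 37 C, and reporter induction was measured as fluorescence following 2 h substrate loading.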
# [11] = target: 5-hydroxytryptamine receptor 2A (Homo sapiens) (UniProt P28223); experiment: 5-hydroxytryptamine receptor 2A (HTR2A) small molecule antagonists, cell-based qHTS assay (AID 1963586); further: nearly all actives have a fitted effect of over 45% in size
# Chain of 5-hydroxytryptamine receptor 2A (Homo sapiens) (P28223 whole entry, looked up): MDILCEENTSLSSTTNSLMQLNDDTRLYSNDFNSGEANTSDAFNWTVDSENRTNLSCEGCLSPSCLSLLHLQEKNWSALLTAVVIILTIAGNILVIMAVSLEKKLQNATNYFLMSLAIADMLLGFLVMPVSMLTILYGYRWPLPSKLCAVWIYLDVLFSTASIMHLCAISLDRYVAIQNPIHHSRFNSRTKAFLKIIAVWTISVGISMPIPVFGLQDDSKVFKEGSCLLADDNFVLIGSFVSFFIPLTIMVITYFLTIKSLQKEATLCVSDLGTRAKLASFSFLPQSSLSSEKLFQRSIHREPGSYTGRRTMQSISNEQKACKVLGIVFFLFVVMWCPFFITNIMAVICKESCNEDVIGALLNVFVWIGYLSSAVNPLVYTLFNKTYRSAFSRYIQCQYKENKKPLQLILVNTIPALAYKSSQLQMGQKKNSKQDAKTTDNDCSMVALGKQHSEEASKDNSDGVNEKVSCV
# Summary of the method: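 Antagonist-mode intracellular calcium assay: DOI (4 nM) added after 5 min compound pre-incubation at room temperature to dye-loaded HTR2A-CHO cells. Fluorescence followed for 3 min, sampled every second.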
# [12] = target: 5-hydroxytryptamine receptor 2A (Homo sapiens) (UniProt P28223); experiment: 5-hydroxytryptamine receptor 2A (HTR2A) small molecule agonists, cell-based qHTS assay (AID 1963587); further: nearly all actives have a fitted effect of over 30% in size
# Summary of the method: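 CHO cells stably expressing human HTR2A, plated 18 h, loaded with calcium dye 1 h at 37 C. Agonist mode: compounds added and intracellular calcium fluorescence recorded kinetically for 2 min at 1 sec intervals.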
# [13] = target: Muscarinic acetylcholine receptor M1 (Homo sapiens) (UniProt P11229); experiment: Cholinergic receptor muscarinic 1 (CHRM1) small molecule antagonists, cell-based qHTS assay (AID 1963588); further: nearly all actives have a fitted effect of over 40% in size
# Chain of Muscarinic acetylcholine receptor M1 (Homo sapiens) (P11229 whole entry, looked up): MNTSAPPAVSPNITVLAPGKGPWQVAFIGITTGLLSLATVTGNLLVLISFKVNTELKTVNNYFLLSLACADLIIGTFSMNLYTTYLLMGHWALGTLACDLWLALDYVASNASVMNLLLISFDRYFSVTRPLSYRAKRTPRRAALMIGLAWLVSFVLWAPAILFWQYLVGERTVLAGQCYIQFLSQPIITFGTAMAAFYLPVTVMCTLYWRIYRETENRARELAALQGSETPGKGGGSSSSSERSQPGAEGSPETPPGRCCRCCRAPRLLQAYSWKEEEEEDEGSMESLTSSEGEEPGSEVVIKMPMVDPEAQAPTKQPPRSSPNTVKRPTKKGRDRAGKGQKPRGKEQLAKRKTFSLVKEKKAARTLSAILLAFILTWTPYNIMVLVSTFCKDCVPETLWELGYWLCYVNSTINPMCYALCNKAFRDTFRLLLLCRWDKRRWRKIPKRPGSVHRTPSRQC
# Summary of the method: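 CHRM1-CHO calcium-flux assay, antagonist mode. Cells were seeded 18 h, dye-loaded 1 h at 37 C and given compound for 5 min at RT, then acetylcholine was added at 50nM. FDSS fluorescence was read 3 min; 15 concentrations, three runs.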
# [14] = target: Muscarinic acetylcholine receptor M1 (Homo sapiens) (UniProt P11229); experiment: Cholinergic receptor muscarinic 1 (CHRM1) small molecule agonists, cell-based qHTS assay (AID 1963589); further: nearly all actives have a fitted effect of over 35% in size
# Summary of the method: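 Agonist-mode qHTS in CHO cells stably carrying human muscarinic M1. Intracellular calcium is tracked by fluorescence every second after compound transfer; each compound runs at 15 concentrations in three independent runs.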
# [15] = cAMP Responsive Elements (CRE) small molecule agonists, cell-based qHTS assay (AID 1963590)
# Summary of the method: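 Agonist mode qHTS in CRE-bla HEK 293T cells: compounds dosed from DMSO for 3 h at 37 C/5% CO2, followed by LiveBLAzer B/G FRET substrate for 2 h at room temperature.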
# [16] = cAMP Responsive Elements (CRE) small molecule antagonists, cell-based qHTS assay (AID 1963591; active means well fitted inhibition curve with a large enough effect in the signal ratio in the repeat runs, not every such curve was filed as active; the % refers to the signal ratio)
# Summary of the method: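 Antagonist mode: test compounds are co-incubated with the adenylyl cyclase activator NKH477 (0.25 uM final) on CRE-bla HEK293T cells for 3 h at 37 °C, followed by LiveBLAzer substrate loading.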
# [17] = target: Beta-2 adrenergic receptor (Homo sapiens) (UniProt P07550); experiment: Adrenergic beta2 receptor (ADRB2) small molecule antagonists, cell-based qHTS assay (AID 1963592); further: series mostly up to about 92 µM; nearly all actives have a fitted effect of over 50% in size
# Chain of Beta-2 adrenergic receptor (Homo sapiens) (P07550 whole entry, looked up): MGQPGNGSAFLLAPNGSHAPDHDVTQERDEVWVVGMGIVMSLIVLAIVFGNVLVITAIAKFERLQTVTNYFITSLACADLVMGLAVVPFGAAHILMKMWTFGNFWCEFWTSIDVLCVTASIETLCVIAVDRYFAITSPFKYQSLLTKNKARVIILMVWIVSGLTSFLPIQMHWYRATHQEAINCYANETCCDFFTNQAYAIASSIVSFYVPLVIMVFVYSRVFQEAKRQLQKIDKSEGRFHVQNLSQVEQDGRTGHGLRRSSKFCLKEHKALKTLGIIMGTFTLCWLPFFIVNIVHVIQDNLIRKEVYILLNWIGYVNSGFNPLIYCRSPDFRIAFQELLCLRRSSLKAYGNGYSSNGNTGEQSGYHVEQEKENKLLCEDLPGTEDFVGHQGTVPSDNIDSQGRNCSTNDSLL
# Summary of the method: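 Cells (CHO, stable ADRB2 overexpression) incubated 18-20hr at 37C; compounds added from DMSO; agonist mix (1nM isoproterenol, 100uM IBMX, 25uM Ro-20-1724) added; 0.5hr RT; d2-cAMP and anti-cAMP-cryptate added; 1hr RT; 665/615 nm read.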
# [18] = target: Beta-2 adrenergic receptor (Homo sapiens) (UniProt P07550); experiment: Adrenergic beta2 receptor (ADRB2) small molecule agonists, cell-based qHTS assay (AID 1963593);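 further: CHO cells stably overexpressing human ADRB2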
# Summary of the method: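 CHO cells stably over-expressing ADRB2 were plated overnight at 37C, then dosed with compounds plus a stimulation mix containing 100uM IBMX and 25uM Ro-20-1724 for 0.5hr at room temperature. cAMP was measured by HTRF competition, 1hr.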
# [19] = target: D(2) dopamine receptor (Homo sapiens) (UniProt P14416); experiment: Dopamine D2 receptor (DRD2) small molecule agonists, cell-based qHTS assay (AID 1963594); further: nearly all actives have a fitted effect of over 35% in size
# Chain of D(2) dopamine receptor (Homo sapiens) (P14416 whole entry, looked up): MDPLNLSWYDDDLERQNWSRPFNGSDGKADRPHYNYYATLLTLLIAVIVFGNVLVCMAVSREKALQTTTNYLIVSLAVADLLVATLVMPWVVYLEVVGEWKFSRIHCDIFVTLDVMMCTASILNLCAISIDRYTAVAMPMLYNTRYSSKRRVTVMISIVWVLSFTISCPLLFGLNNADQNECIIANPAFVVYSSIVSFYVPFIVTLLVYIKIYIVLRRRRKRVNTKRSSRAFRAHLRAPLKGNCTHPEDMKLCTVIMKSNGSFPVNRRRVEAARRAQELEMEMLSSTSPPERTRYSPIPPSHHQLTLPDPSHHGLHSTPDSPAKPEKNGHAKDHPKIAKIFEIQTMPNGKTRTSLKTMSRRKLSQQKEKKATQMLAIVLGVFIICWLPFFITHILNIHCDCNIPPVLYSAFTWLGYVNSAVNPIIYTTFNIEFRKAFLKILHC
# Summary of the method: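 HEK293 cells stably expressing human DRD2, pre-treated with PDE inhibitor Ro20-1724 (0.1 mM final) and compound 10 min at room temperature, then stimulated with NKH477 (200nM […]) for 30 min. cAMP read by HTRF (665/620 nm).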
# [20] = target: D(2) dopamine receptor (Homo sapiens) (UniProt P14416); experiment: Dopamine D2 receptor (DRD2) small molecule antagonists, cell-based qHTS assay (AID 1963595; active means well fitted inhibition curve with a large enough effect in the signal ratio in the repeat runs, with a control signal flat; the % refers to the signal ratio)
# Summary of the method: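 HEK293 cells stably expressing DRD2 were preincubated with 0.1 mM Ro20-1724, then with compound for 10 min at room temperature. Cells were stimulated with 200 nM NKH477 plus 12 nM quinpirole for 30 min, and cAMP was read by HTRF.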
Structure (SMILES),Potency [1],Potency [2],Potency [3],Potency [4],Potency [5],Potency [6],Potency [7],Potency [8],Potency [9],Potency [10],Potency [11],Potency [12],Potency [13],Potency [14],Potency [15],Potency [16],Potency [17],Potency [18],Potency [19],Potency [20]
Cc1ccc(Nc2ccc(O)c3c2C(=O)c2ccccc2C3=O)cc1,inactive,inactive,inactive,inactive,inactive,inactive,inactive,inactive,inactive,inactive,inactive,inactive,inactive,inactive,inactive,inactive,inactive,inactive,inactive,inactive
C[CH2][Ge]([Cl])([CH2]C)[CH2]C,inactive,inactive,inactive,inactive,inactive,inactive,inactive,inactive,inactive,inactive,–,inactive,inactive,inactive,inactive,inactive,inactive,–,inactive,inactive
O=C(O)[C@H](O)[C@@H](O)[C@H](O[C@@H]1O[C@H](CO)[C@H](O)[C@H](O)[C@H]1O)[C@H](O)CO,inactive,inactive,inactive,inactive,inactive,inactive,inactive,inactive,inactive,inactive,inactive,inactive,inactive,inactive,inactive,inactive,inactive,inactive,inactive,inactive
CCN(CC#N)c1cccc(C)c1,inactive,inactive,inactive,inactive,inactive,inactive,inactive,inactive,inactive,inactive,inactive,inactive,inactive,inactive,–,–,inactive,inactive,inactive,inactive
C=CCc1cc(OC)c(O)c(C(=O)NCCO)c1,inactive,inactive,inactive,inactive,inactive,inactive,inactive,inactive,inactive,inactive,inactive,inactive,inactive,inactive,inactive,inactive,–,inactive,inactive,inactive
CCC(CO)(CO)CO,inactive,inactive,inactive,inactive,inactive,inactive,inactive,inactive,inactive,inactive,inactive,inactive,inactive,–,inactive,inactive,inactive,–,inactive,inactive
C[C@@H]1CCN(C(=O)[C@H](CCCN=C(N)N)NS(=O)(=O)c2cccc3c2NC[C@H](C)C3)[C@@H](C(=O)O)C1,inactive,inactive,inactive,inactive,inactive,inactive,inactive,inactive,inactive,inactive,inactive,inactive,inactive,inactive,inactive,inactive,inactive,–,–,inactive
O=C1c2ccccc2C(=O)C1c1ccc2cc(S(=O)(=O)O)cc(S(=O)(=O)O)c2n1,58.9 µM (active),inactive,inactive,inactive,inactive,inactive,inactive,inactive,inactive,inactive,inactive,inactive,inactive,inactive,–,–,inactive,inactive,inactive,inactive
CCCCC1CCC(=O)O1 (stereo not drawn),inactive,inactive,inactive,inactive,inactive,inactive,inactive,inactive,inactive,inactive,inactive,inactive,inactive,inactive,inactive,–,inactive,–,inactive,inactive
CCC(C)C1CCCCC1=O (stereo not drawn),inactive,inactive,inactive,inactive,inactive,–,inactive,inactive,inactive,inactive,inactive,inactive,inactive,inactive,inactive,inactive,inactive,inactive,inactive,inactive
Oc1ccc(/C=C/c2cc(O)cc(O)c2)cc1,inactive,4.9 µM (active) and 7.7 µM (active) and 11.9 µM (active),inactive,inactive,inactive,inactive,inactive,inactive,inactive,inactive,–,–,–,–,–,inactive,inactive,inactive,inactive,inactive
CCCCCCCCCCCC(=O)OC[C@@H](O)[C@H]1OC[C@H](OCCO)[C@H]1OCCO,inactive,23.7 µM (active),inactive,inactive,inactive,inactive,inactive,–,inactive,inactive,–,inactive,inactive,inactive,inactive,inactive,inactive,inactive,–,–
CC(=O)O[C@H]1C[C@@H]2CC[C@@]1(C)C2(C)C,inactive,inactive,inactive,inactive,inactive,inactive,inactive,inactive,inactive,–,inactive,inactive,inactive,inactive,inactive,inactive,inactive,–,inactive,inactive
Cc1c(C)c2c(c(C)c1O)CCC(C)(COc1ccc(CC3SC(=O)NC3=O)cc1)O2 (stereo not drawn),inactive,inactive,inactive,inactive,inactive,inactive,inactive,inactive,inactive,–,–,–,–,–,–,–,inactive,inactive,inactive,inactive

# Reference: PubChem BioAssay (Tox21)
